The inhibition is the change of the read-out against control, counted positive when it falls.

In PubChem BioAssay one finds outcome and inhibition data, which are given here for 15 molecules.

Test [1] relates to TRPC4 beta (transient receptor potential cation channel C4), mouse. As to the kind of experiment: activators of mouse TRPC4 channel, confirmation, cell-based, Fluo4 calcium, HEK293 TRPC4beta/mu-opioid, duplicates, 10 µM (AID 2426;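 active means fluorescence ratio normalized to control raised more than 50% in primary screen plus both repeat runs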). As to conditions: Fluo4 calcium fluorescence, at 10 µM; active compounds read high.
Test [2] concerns transient receptor potential cation channel C4 beta (TRPC4), mouse. Put plainly: activators of mouse TRPC4 channel, confirmation, cell-based, second round, Fluo4, HEK293 TRPC4beta/mu-opioid, 1 µM (AID 2461;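 active means primary screen active and over 50% activation in each of two duplicate runs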). The note with it: Fluo4 calcium fluorescence, at 1 µM; active compounds read high.
Test [3] relates to TRPC4 (transient receptor potential cation channel C4 beta), mouse. As to the kind of experiment: positive allosteric modulators of mouse TRPC4, confirmation, cell-based, second round, Fluo-4, HEK293 TRPC4beta/mu-opioid, 1 µM (AID 2554;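 active means primary screen hit whose fluorescence ratio, in both repeats, exceeds the weak agonist control mean by 3 SD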). The note with it: DAMGO EC20, Fluo-4 calcium flux, at 1 µM; active compounds read high. For orientation: Calcium assays in cells follow changes in intracellular calcium, usually with a dye or a luminescent sensor.

Test [4] has as its system TRPC4 beta (transient receptor potential cation channel C4), mouse. Put plainly: positive allosteric modulators of mouse TRPC4, confirmation, cell-based, Fluo-4, HEK293 TRPC4beta/mu-opioid (AID 2555;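 active means primary screen hit whose calcium fluorescence ratio, in both repeats, exceeds the weak agonist control mean by 3 SD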). The note with it: DAMGO EC20, Fluo-4 calcium flux, at 10 µM; active compounds read high.
Test [5] concerns the target Short transient receptor potential channel 4 (Mus musculus) (UniProt Q9QUQ5). Put plainly: inhibitors of mouse TRPC4 channel, confirmation, cell-based, Fluo4, HEK293 TRPC4beta/mu-opioid (AID 2636;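 active means calcium signal cut by more than 3 SD below the full-agonist control yet still positive, in both repeats and the earlier primary screen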). The note with it: DAMGO, Fluo4 calcium flux, at 10 µM; active compounds read high.
The target is the same in test [6]. As to the kind of experiment: inhibitors of mouse TRPC4 channel, confirmation, cell-based, second round, Fluo4, HEK293 TRPC4beta/mu-opioid, 1 µM (AID 2637;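 active means calcium signal ratio cut to more than 3 SD under the fully stimulated control mean yet still positive, in both repeats and the primary screen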;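 on inhibition: percent of integrated ratio relative to wells lacking test compound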). As to conditions: Fluo4 calcium flux, DAMGO, at 1 µM; active compounds read high.
For test [7] the target is unchanged. Put plainly: mouse TRPC4 channel activators, dose response, cell-based, HEK293 TRPC4/mu-opioid, Fluo-4 calcium (AID 434937;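 active means primary screen activator hit with a dose response curve and TRPC4 channel activation at any tested dose; inactive means no activation, no dose response, or not a primary hit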).
For test [8] the target is unchanged. As to the kind of experiment: TRPC4 positive allosteric modulators, dose response, cell-based, HEK293 TRPC4/mu-opioid, Fluo-4 calcium, EC20 DAMGO (AID 434941;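 active means earlier screen potentiator hit that boosts the TRPC4 ion channel at some dose, with a dose response; inactive means no potentiation, no dose response, or not a prior hit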;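 further: calcium entry triggered by an EC20 dose of DAMGO at the co-expressed mu-opioid receptor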).
Test [9] addresses Short transient receptor potential channel 6 (Mus musculus) (UniProt Q61143). Put plainly: inhibition of mouse TRPC6 channel, confirmation, selectivity assay for TRPC4 inhibitor project, cell-based, HEK293, membrane potential dye, duplicate (AID 434948;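 active means active in primary screen and both duplicates, each dropping signal beyond three positive-control SD with fluorescence still positive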). As to conditions: HEK293 TRPC6, membrane potential dye fluorescence, at 10 µM, stimulated with maximal-effect acetylcholine; active compounds read high.

The target is the same in test [10]. As to the kind of experiment: activation of mouse TRPC6 channel, confirmation, selectivity assay for TRPC4 activator project, cell-based, HEK293, membrane potential dye, duplicate (AID 434950;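 active means membrane potential signal rise above negative control mean plus 3 SD in both duplicates, also active in the earlier TRPC4 screen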). The note with it: HEK293 TRPC6, membrane potential fluorescence, at 10 µM; active compounds read high.
For test [11] the target is unchanged. Put plainly: TRPC6 potentiation by TRPC4 potentiator hits, confirmation, selectivity assay for TRPC4 potentiator project, HEK293 cells, membrane potential dye, duplicate (AID 434952;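 active means compound raising the membrane signal above positive-control mean plus 3 SD in both repeats, and a primary screen hit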). The note with it: HEK293 TRPC6, membrane potential dye fluorescence, at 10 µM, maximal acetylcholine added after compound; active compounds read high.
Test [12] has as its target Short transient receptor potential channel 4 (Mus musculus) (UniProt Q9QUQ5). As to the kind of experiment: calcium flux activators in TRPC4/5HT1a cells, counter-screen for TRPC4 activator project, cell-based, second counter screen, HEK293 TRPC4/5HT1a, Fluo-4 (AID 434977;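 active means calcium signal rise above buffer-control mean plus 5 SD in both duplicates, and also a hit in the primary screen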). The note with it: Fluo-4 calcium flux, at 10 µM; active compounds read high.
A short description of test [13]: calcium flux inhibitors in TRPC4/5HT1a cells, confirmation, counter-screen for TRPC4 inhibitor project, cell-based, second counter screen, HEK293 TRPC4/5HT1a, Fluo-4 (AID 434978;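 active means primary screen active whose calcium signal fell more than 3 SD beyond the full-serotonin control mean in both duplicate plates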;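 on outcome: serotonin given first at submaximal then at maximal dose after compound preincubation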). As to conditions: Fluo-4 calcium flux, at 10 µM, serotonin added to trigger calcium flux; active compounds read high.
Test [14] has as its system TRPC4 (mouse), co-expressed with 5HT1a in HEK293. As to the kind of experiment: calcium flux potentiators in TRPC4/5HT1a cells, confirmation, counter-screen for TRPC4 potentiator project, cell-based, second counter screen, HEK293 TRPC4/5HT1a, Fluo-4 (AID 434979). As to conditions: Fluo-4 calcium flux, at 10 µM, serotonin added at its EC20 dose; active compounds read high.
The nature of test [15]: calcium flux activation in mu-opioid HEK293 cells, confirmation, counter-screen for TRPC4 activator project, cell-based, HEK293 mu-opioid receptor line (AID 449723;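 active means hit in primary screen, with calcium signal over 5 SD above buffer well mean in both duplicates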;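 further: counter screen cells carry the mu-opioid receptor alone and lack TRPC4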). The note with it: Fluo-4 calcium fluorescence, at 10 µM; active compounds read high.
Test [16] is described as follows: calcium flux enhancement in mu-opioid HEK293 cells, confirmation, counter-screen for TRPC4 allosteric potentiator project, cell-based, HEK293 mu-opioid receptor line (AID 449724;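 active means calcium signal rise more than 3 SD above the low-dose agonist control mean, in both duplicate plates and the primary screen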;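 further: HEK293 cells carrying mu-opioid receptor only with no TRPC4 channel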). As to conditions: Fluo-4 calcium flux, at 10 µM, compound added before EC20 DAMGO stimulus; active compounds read high.

Structures are written as SMILES. For part of these data: Measured potencies and affinities stand elsewhere. Calls of active or inactive are those of the source.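 How the source made its calls, unless noted: active means signal rise over 3 SD above mean of control wells given weak agonist, in both repeats and first screen; inactive means the rest.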

Chain of Short transient receptor potential channel 4 (Mus musculus) (Q9QUQ5 whole entry, looked up): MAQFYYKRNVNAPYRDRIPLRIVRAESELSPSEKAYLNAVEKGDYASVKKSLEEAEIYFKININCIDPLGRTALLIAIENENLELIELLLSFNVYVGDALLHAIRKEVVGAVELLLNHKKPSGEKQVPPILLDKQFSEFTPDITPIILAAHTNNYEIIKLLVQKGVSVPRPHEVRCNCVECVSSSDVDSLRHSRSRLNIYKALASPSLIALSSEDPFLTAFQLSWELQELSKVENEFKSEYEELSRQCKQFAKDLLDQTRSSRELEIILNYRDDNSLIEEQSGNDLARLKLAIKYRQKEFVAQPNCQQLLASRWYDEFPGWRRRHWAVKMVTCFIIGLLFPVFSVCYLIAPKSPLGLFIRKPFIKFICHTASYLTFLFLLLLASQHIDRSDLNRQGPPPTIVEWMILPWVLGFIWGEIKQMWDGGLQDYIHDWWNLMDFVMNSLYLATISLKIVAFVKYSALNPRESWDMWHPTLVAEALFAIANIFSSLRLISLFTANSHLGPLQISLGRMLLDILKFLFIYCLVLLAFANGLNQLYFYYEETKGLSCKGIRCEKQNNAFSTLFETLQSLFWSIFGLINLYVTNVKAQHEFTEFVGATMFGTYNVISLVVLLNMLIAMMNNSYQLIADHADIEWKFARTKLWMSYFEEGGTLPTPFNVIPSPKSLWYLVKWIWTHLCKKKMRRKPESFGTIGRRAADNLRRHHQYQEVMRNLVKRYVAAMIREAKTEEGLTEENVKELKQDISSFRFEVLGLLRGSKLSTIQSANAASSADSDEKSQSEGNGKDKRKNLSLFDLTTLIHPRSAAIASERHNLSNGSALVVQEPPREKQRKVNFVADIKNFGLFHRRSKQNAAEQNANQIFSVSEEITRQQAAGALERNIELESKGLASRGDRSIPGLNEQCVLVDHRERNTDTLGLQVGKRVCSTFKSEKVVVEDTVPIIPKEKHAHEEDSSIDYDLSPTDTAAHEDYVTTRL
Chain of Short transient receptor potential channel 6 (Mus musculus) (Q61143 whole entry, looked up): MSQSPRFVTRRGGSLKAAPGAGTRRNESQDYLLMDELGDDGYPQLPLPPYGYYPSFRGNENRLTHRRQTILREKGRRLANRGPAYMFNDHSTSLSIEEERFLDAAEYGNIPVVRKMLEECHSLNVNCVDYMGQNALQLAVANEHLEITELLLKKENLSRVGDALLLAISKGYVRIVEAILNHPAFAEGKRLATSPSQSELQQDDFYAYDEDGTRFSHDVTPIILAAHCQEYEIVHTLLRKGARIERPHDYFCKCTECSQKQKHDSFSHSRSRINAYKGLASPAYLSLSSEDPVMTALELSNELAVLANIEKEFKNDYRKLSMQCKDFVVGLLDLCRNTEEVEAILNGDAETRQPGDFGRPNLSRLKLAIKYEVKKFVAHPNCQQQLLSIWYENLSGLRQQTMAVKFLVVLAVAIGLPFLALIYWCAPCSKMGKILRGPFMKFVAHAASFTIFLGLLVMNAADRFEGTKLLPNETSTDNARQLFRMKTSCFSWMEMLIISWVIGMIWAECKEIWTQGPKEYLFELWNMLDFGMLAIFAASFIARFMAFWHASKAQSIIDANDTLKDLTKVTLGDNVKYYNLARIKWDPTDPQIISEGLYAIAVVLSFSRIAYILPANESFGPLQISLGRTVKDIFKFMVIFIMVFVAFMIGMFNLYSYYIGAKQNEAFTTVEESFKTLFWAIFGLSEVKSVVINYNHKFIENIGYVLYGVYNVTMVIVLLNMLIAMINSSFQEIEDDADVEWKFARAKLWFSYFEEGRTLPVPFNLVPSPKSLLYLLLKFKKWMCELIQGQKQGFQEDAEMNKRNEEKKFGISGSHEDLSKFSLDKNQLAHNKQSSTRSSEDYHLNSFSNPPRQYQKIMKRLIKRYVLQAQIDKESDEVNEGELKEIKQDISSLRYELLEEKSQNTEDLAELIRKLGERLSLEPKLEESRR

Consider `Cc1ccc(C[n+]2cc(-c3ccc(Cl)cc3)n3c2CCC3)cc1`, for which the result in [1], in test [2], in test [3], in [4], in [7] and in test [8] was inactive. Moreover, the result in [9], in [10], in [11], in test [12], in [14] and in [15] was inactive. The outcome in test [16] was inactive. Also, the inhibition is 73% (active) in test [5], 64% (active) in test [6] and 41.9% (active) in [13].

Turning to `Cc1cc(Nc2cccc(O)c2)c2ccccc2n1`, the result in test [1], in test [2], in test [3], in test [4], in test [6] and in [7] was inactive. Further, the outcome in [8], in [10], in test [11], in test [12], in test [13] and in test [14] was inactive. Moreover, the result in test [15] and in [16] was inactive. Also, the inhibition in test [5] is 86% (active); in [9], 55% (active).

Turning to `Cc1nc2ccccc2n1Cc1ccc(Br)cc1`, the outcome in test [1], in test [2], in test [3], in [4], in test [7] and in test [8] was inactive. For the same molecule, the molecule was classed as inactive in test [9], in test [10], in test [11], in test [12], in test [14] and in test [15]. Also, the result in [16] was inactive. For the same molecule, the inhibition in test [5] was 96% (active); in [6] it was 74% (active); in test [13] it was 9.19% (active).

`CCN(C(=O)c1c(-c2ccccc2Cl)noc1C)C1CCCCC1`: the outcome in test [1], in test [2], in test [3], in test [4], in test [6] and in [7] was inactive. The outcome in [8], in test [9], in [10], in test [11], in test [12] and in test [14] was inactive. Moreover, the outcome in [15] and in test [16] was inactive. Besides, the inhibition in test [5] is 71% (active); in test [13] it was 38.5% (active).

As to `CC1CCCN1CC#CC(O)(c1ccccc1)c1ccccc1` (stereo not given), the outcome in test [1], in test [2], in [3], in [4], in [7] and in [8] was inactive. The molecule was classed as inactive in test [10], in test [11], in [12], in test [14], in [15] and in [16]. The inhibition in [5] is 79% (active); in test [6], 62% (active); in test [9] it was 13.5% (active); in [13] it was 33.5% (active).

In the case of `C/C(CC(=O)N(C(C)C)C(C)C)=N\NC(=O)COc1ccc(Cl)cc1Cl`, the result in [1], in test [2], in [3], in [4], in [6] and in test [7] was inactive. In addition, the result in [8], in [9], in [10], in test [11], in test [12] and in test [13] was inactive. Also, the result in [14], in [15] and in test [16] was inactive. The inhibition in [5] was 83% (active).

For the molecule `CCCN1CN(Cc2ccco2)c2nc3ccccc3n2C1`, the outcome in test [1], in [2], in test [3], in test [4], in [7] and in [8] was inactive. The call in test [9], in [10], in test [11], in test [12], in test [14] and in test [15] was inactive. In addition, the outcome in test [16] was inactive. Also, the inhibition is 96% (active) in test [5], 53% (active) in test [6] and 25% (active) in test [13].

With `CCn1cc(CN2CCCC(CO)(Cc3cccc(Cl)c3)C2)cn1` (stereo not given), the outcome in test [1], in [2], in test [3], in test [4], in test [6] and in test [7] was inactive. Besides, the result in [8], in test [9], in test [10], in test [11], in test [12] and in [14] was inactive. Further, the outcome in [15] and in [16] was inactive. Further, the inhibition was 94% (active) in test [5] and 38.8% (active) in test [13].

In the case of `O=C(CSc1nnc(-c2ccc(Cl)cc2Cl)n1C1CCCCC1)NC1CCS(=O)(=O)C1` (stereo not given), the outcome in test [1], in test [2], in [3], in test [4], in test [6] and in test [7] was inactive. Further, the outcome in [8], in test [9], in test [10], in test [11], in test [12] and in test [13] was inactive. For the same molecule, the result in test [14], in test [15] and in [16] was inactive. In addition, the inhibition in test [5] was 82% (active).

In the case of `COc1ccccc1N1CCc2c(C)nc3c(OC)cccc3c21`, the result in test [1], in test [2], in test [3], in test [4], in [7] and in [8] was inactive. Moreover, the result in [10], in test [11], in test [12], in [14], in test [15] and in [16] was inactive. Also, the inhibition in test [5] is 92% (active); in [6] it was 44% (active); in test [9] it was 29% (active); in test [13], 16.3% (active).

Consider `C=CCOc1ccc(Br)cc1CNC(C)(C)CO`, for which the result in [1], in [2], in test [3], in test [4], in test [7] and in test [8] was inactive. The call in [9], in [10], in [11], in test [12], in test [14] and in [15] was inactive. The outcome in [16] was inactive. Further, the results for the inhibition in [5], in test [6] and in test [13] were 94% (active), 39% (active) and 24.1% (active), respectively.

With `COCCn1c(SCc2ccc(F)cc2)nc2ccccc2c1=O`, the outcome in [1], in [2], in [3], in test [4], in [6] and in [7] was inactive. Besides, the result in test [8], in [9], in test [10], in [11], in test [12] and in test [14] was inactive. The result in [15] and in [16] was inactive. Also, the inhibition is 96% (active) in [5] and 21.6% (active) in [13].

With `N#CCCn1cc(CNCc2ccccc2)c(-c2cccc([N+](=O)[O-])c2)n1`, the outcome in test [1], in test [2], in test [3], in test [4], in [7] and in test [8] was inactive. The molecule was classed as inactive in test [9], in test [10], in [11], in [12], in test [14] and in test [15]. In test [16], the outcome was inactive. The results for the inhibition in test [5], in test [6] and in [13] were 65% (active), 36% (active) and 30.7% (active), respectively.

Regarding `COc1ccc(Nc2cc(C)nc3ccccc23)cc1`, the result in test [1], in [2], in [3], in test [4], in [6] and in test [7] was inactive. Also, the result in test [8], in [10], in test [11], in test [12], in [14] and in [15] was inactive. In addition, in test [16], the result was inactive. In addition, the inhibition in test [5] was 86% (active); in [9], 39% (active); in test [13], 28.9% (active).

Take `COc1ccc(CN2CCN(Cc3ccccc3F)CC2)c(OC)c1`: the outcome in [1], in test [2], in test [3], in test [4], in test [6] and in [7] was inactive. For the same molecule, the outcome in test [8], in test [9], in test [10], in test [11], in [12] and in test [14] was inactive. For the same molecule, the result in test [15] and in test [16] was inactive. Moreover, the inhibition is 89% (active) in test [5] and 30.4% (active) in test [13].
